# Assay results published in publication PMC11006913.
# Residue numbers refer to the chain shown, from its start.
# Key:
# Assay in all cases: PBM; 200 nM protein, PBS
# Conditions in all cases: dsDNA, one strand shown
# [1] = molecular target: HOXB9 (Homo sapiens, UniProt P17482 171-250, T197M)
# [2] = molecular target: PRRX1 (Homo sapiens, UniProt P54821 80-166, F113S)
# [3] = molecular target: HOXB9 (Homo sapiens, UniProt P17482 171-250)
# [4] = molecular target: HOXB9 (Homo sapiens, UniProt P17482 171-250, R186Q)
# [5] = molecular target: PRRX1 (Homo sapiens, UniProt P54821 80-166)
# [6] = molecular target: T1, PAX4 (Homo sapiens, UniProt O43316 9-242, R200K)
# T1 sequence: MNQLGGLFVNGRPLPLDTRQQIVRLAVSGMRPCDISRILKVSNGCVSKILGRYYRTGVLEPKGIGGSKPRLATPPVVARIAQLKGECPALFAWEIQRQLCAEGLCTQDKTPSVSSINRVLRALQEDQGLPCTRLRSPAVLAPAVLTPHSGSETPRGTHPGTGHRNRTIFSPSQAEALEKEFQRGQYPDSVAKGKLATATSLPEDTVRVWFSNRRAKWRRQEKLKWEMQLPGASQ
# [7] = molecular target: T2, PAX4 (Homo sapiens, UniProt O43316 9-242)
# T2 sequence: T1 sequence with K192R
# [8] = molecular target: T3, PAX4 (Homo sapiens, UniProt O43316 9-242, R200Q)
# T3 sequence: T1 sequence with K192Q
# [9] = molecular target: T4, PAX4 (Homo sapiens, UniProt O43316 9-242, F177V)
# T4 sequence: T1 sequence with F169V, K192R
# [10] = molecular target: T5, PAX4 (Homo sapiens, UniProt O43316 9-242, F177Y)
# T5 sequence: T1 sequence with F169Y, K192R
# [11] = molecular target: T6, PAX4 (Homo sapiens, UniProt O43316 9-242, R227W)
# T6 sequence: T1 sequence with K192R, R219W
# [12] = molecular target: HOXA7 (Homo sapiens, UniProt P31268 116-202)
# [13] = molecular target: HOXB6 (Homo sapiens, UniProt P17509 132-218, K202E)
# [14] = molecular target: HOXA4 (Homo sapiens, UniProt Q00056 201-287, R217L)
# [15] = molecular target: MSX2 (Homo sapiens, UniProt P35548 130-214, R199I)
# [16] = molecular target: HOXA7 (Homo sapiens, UniProt P31268 116-202, W177C)
# [17] = molecular target: HOXA4 (Homo sapiens, UniProt Q00056 201-287, W262F)
# [18] = molecular target: HOXB6 (Homo sapiens, UniProt P17509 132-218)
# [19] = molecular target: ALX3 (Homo sapiens, UniProt O95076 139-225, N203Q)
# [20] = molecular target: HOXC9 (Homo sapiens, UniProt P31274 178-260, R222W)
# [21] = molecular target: HOXC10 (Homo sapiens, UniProt Q9NYD6 254-340)
# [22] = molecular target: HOXC10 (Homo sapiens, UniProt Q9NYD6 254-340, K271E)
# [23] = molecular target: MSX2 (Homo sapiens, UniProt P35548 130-214)
# [24] = molecular target: MSX2 (Homo sapiens, UniProt P35548 130-214, F161Y)
# [25] = molecular target: HOXC9 (Homo sapiens, UniProt P31274 178-260, K195R)
# [26] = molecular target: HOXC9 (Homo sapiens, UniProt P31274 178-260)
# [27] = molecular target: HOXC9 (Homo sapiens, UniProt P31274 178-260, R193K)
# [28] = molecular target: PROP1 (Homo sapiens, UniProt O75360 56-141)
# [29] = molecular target: PROP1 (Homo sapiens, UniProt O75360 56-141, R99H)
# [30] = molecular target: PROP1 (Homo sapiens, UniProt O75360 56-141, F88S)
# [31] = molecular target: ALX4 (Homo sapiens, UniProt Q9H161 200-286, Q225E)
# [32] = molecular target: HOXD13 (Homo sapiens, UniProt P35453 263-343, T313R)
# [33] = molecular target: HOXD13 (Homo sapiens, UniProt P35453 263-343)
# [34] = molecular target: HOXD13 (Homo sapiens, UniProt P35453 263-343, T313A)
# HOXD13 (Homo sapiens, UniProt P35453 263-343, T313A), sequence (P35453 263-343 T313A): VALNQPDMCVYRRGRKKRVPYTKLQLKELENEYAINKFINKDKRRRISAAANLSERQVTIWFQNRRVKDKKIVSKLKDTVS
# HOXB6 (Homo sapiens, UniProt P17509 132-218), sequence (P17509 132-218): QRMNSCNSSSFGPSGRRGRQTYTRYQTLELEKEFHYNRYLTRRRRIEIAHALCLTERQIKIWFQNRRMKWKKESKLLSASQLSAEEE
# HOXB9 (Homo sapiens, UniProt P17482 171-250, T197M), sequence (P17482 171-250 T197M): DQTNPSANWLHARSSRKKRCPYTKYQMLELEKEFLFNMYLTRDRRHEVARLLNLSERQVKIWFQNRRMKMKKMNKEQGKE
# HOXB6 (Homo sapiens, UniProt P17509 132-218, K202E), sequence (P17509 132-218 K202E): as the sequence (P17509 132-218) above, with K71E counted along it
# HOXB9 (Homo sapiens, UniProt P17482 171-250, R186Q), sequence (P17482 171-250 R186Q): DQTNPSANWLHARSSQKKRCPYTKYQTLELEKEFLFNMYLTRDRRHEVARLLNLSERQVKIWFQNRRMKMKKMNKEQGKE
# HOXC9 (Homo sapiens, UniProt P31274 178-260, R222W), sequence (P31274 178-260 R222W): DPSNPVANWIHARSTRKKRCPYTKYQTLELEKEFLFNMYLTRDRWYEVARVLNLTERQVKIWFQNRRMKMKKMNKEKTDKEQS
# HOXC10 (Homo sapiens, UniProt Q9NYD6 254-340, K271E), sequence (Q9NYD6 254-340 K271E): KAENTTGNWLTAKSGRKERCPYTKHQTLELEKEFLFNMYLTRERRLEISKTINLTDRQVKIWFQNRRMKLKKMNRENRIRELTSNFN
# HOXB9 (Homo sapiens, UniProt P17482 171-250), sequence (P17482 171-250): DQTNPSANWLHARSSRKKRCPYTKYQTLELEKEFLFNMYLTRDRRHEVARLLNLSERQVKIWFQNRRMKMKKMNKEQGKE
# HOXC10 (Homo sapiens, UniProt Q9NYD6 254-340), sequence (Q9NYD6 254-340): as the sequence (Q9NYD6 254-340 K271E) above, with E18K counted along it
# HOXA7 (Homo sapiens, UniProt P31268 116-202), sequence (P31268 116-202): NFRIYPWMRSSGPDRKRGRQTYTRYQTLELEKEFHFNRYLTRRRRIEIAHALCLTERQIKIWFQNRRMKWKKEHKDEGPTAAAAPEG
# HOXA7 (Homo sapiens, UniProt P31268 116-202, W177C), sequence (P31268 116-202 W177C): as the sequence (P31268 116-202) above, with W62C counted along it
# MSX2 (Homo sapiens, UniProt P35548 130-214, R199I), sequence (P35548 130-214 R199I): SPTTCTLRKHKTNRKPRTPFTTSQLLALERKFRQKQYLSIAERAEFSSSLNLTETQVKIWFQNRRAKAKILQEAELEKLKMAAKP
# PRRX1 (Homo sapiens, UniProt P54821 80-166, F113S), sequence (P54821 80-166 F113S): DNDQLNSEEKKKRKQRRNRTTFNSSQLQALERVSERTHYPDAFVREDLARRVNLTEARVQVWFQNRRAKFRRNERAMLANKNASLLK
# PROP1 (Homo sapiens, UniProt O75360 56-141, F88S), sequence (O75360 56-141 F88S): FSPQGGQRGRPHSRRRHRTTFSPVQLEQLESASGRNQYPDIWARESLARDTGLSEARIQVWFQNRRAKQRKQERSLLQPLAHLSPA
# HOXD13 (Homo sapiens, UniProt P35453 263-343, T313R), sequence (P35453 263-343 T313R): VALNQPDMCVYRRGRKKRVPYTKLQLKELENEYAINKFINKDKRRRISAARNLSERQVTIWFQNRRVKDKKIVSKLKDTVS
# ALX4, sequence (Q9H161 200-286 Q225E): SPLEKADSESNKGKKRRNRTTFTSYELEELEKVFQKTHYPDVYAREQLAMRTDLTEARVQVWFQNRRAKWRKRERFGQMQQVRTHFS
# MSX2 (Homo sapiens, UniProt P35548 130-214), sequence (P35548 130-214): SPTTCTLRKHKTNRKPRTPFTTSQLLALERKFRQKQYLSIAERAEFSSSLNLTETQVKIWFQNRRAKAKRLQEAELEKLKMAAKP
# MSX2 (Homo sapiens, UniProt P35548 130-214, F161Y), sequence (P35548 130-214 F161Y): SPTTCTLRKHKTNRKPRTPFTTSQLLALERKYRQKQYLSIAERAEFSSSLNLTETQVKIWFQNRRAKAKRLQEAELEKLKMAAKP
# HOXA4 (Homo sapiens, UniProt Q00056 201-287, R217L), sequence (Q00056 201-287 R217L): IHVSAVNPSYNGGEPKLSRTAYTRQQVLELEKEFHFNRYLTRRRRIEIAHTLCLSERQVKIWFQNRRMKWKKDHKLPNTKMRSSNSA
# PROP1 (Homo sapiens, UniProt O75360 56-141, R99H), sequence (O75360 56-141 R99H): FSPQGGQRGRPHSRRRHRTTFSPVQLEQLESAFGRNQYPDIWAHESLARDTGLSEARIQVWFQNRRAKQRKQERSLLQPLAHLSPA
# PROP1 (Homo sapiens, UniProt O75360 56-141), sequence (O75360 56-141): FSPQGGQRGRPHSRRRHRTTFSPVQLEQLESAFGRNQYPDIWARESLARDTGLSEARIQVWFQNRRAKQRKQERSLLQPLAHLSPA
# HOXC9 (Homo sapiens, UniProt P31274 178-260, R193K), sequence (P31274 178-260 R193K): as the sequence (P31274 178-260 R222W) above, with R16K, W45R counted along it
# PRRX1 (Homo sapiens, UniProt P54821 80-166), sequence (P54821 80-166): as the sequence (P54821 80-166 F113S) above, with S34F counted along it
# ALX3, sequence (O95076 139-225 N203Q): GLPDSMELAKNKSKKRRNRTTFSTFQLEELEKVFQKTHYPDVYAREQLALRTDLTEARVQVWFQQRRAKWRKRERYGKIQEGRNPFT
# HOXC9 (Homo sapiens, UniProt P31274 178-260, K195R), sequence (P31274 178-260 K195R): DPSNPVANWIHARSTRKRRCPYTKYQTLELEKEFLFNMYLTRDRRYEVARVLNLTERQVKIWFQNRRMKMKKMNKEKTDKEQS
# HOXD13 (Homo sapiens, UniProt P35453 263-343), sequence (P35453 263-343): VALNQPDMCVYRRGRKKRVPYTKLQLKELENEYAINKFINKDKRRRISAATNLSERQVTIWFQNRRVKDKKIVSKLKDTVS
# HOXA4 (Homo sapiens, UniProt Q00056 201-287, W262F), sequence (Q00056 201-287 W262F): as the sequence (Q00056 201-287 R217L) above, with L17R, W62F counted along it
# HOXC9 (Homo sapiens, UniProt P31274 178-260), sequence (P31274 178-260): as the sequence (P31274 178-260 R222W) above, with W45R counted along it
sequence,measurement,setting,value
CAGAAGCC,binding signal,[1],"8.6 upbm affinity estimate (log intensity, higher = more binding, comparable within an allelic series)"
same,binding signal,[2],"9.41 upbm affinity estimate (log intensity, higher = more binding, comparable within an allelic series)"
same,binding signal,[3],"8.72 upbm affinity estimate (log intensity, higher = more binding, comparable within an allelic series)"
same,binding signal,[4],"8.73 upbm affinity estimate (log intensity, higher = more binding, comparable within an allelic series)"
same,binding signal,[5],"9.47 upbm affinity estimate (log intensity, higher = more binding, comparable within an allelic series)"
CCCGCGGC,binding signal,[1],"8.53 upbm affinity estimate (log intensity, higher = more binding, comparable within an allelic series)"
same,binding signal,[6],"9.28 upbm affinity estimate (log intensity, higher = more binding, comparable within an allelic series)"
same,binding signal,[7],"9.32 upbm affinity estimate (log intensity, higher = more binding, comparable within an allelic series)"
same,binding signal,[3],"8.39 upbm affinity estimate (log intensity, higher = more binding, comparable within an allelic series)"
same,binding signal,[8],"9.34 upbm affinity estimate (log intensity, higher = more binding, comparable within an allelic series)"
same,binding signal,[9],"9.09 upbm affinity estimate (log intensity, higher = more binding, comparable within an allelic series)"
same,binding signal,[10],"9.18 upbm affinity estimate (log intensity, higher = more binding, comparable within an allelic series)"
same,binding signal,[4],"8.48 upbm affinity estimate (log intensity, higher = more binding, comparable within an allelic series)"
same,binding signal,[11],"9.24 upbm affinity estimate (log intensity, higher = more binding, comparable within an allelic series)"
AATTACCA,binding signal,[1],"10.1 upbm affinity estimate (log intensity, higher = more binding, comparable within an allelic series)"
same,binding signal,[12],"11.2 upbm affinity estimate (log intensity, higher = more binding, comparable within an allelic series)"
same,binding signal,[2],"11.1 upbm affinity estimate (log intensity, higher = more binding, comparable within an allelic series)"
same,binding signal,[13],"9.98 upbm affinity estimate (log intensity, higher = more binding, comparable within an allelic series)"
same,binding signal,[14],"11.9 upbm affinity estimate (log intensity, higher = more binding, comparable within an allelic series)"
same,binding signal,[15],"12.2 upbm affinity estimate (log intensity, higher = more binding, comparable within an allelic series)"
same,binding signal,[16],"8.87 upbm affinity estimate (log intensity, higher = more binding, comparable within an allelic series)"
same,binding signal,[17],"11.4 upbm affinity estimate (log intensity, higher = more binding, comparable within an allelic series)"
same,binding signal,[18],"11.7 upbm affinity estimate (log intensity, higher = more binding, comparable within an allelic series)"
AATAATAA,binding signal,[1],"9.97 upbm affinity estimate (log intensity, higher = more binding, comparable within an allelic series)"
same,binding signal,[12],"10.8 upbm affinity estimate (log intensity, higher = more binding, comparable within an allelic series)"
same,binding signal,[13],"10 upbm affinity estimate (log intensity, higher = more binding, comparable within an allelic series)"
same,binding signal,[19],"8.58 upbm affinity estimate (log intensity, higher = more binding, comparable within an allelic series)"
same,binding signal,[20],"11.1 upbm affinity estimate (log intensity, higher = more binding, comparable within an allelic series)"
same,binding signal,[16],"8.85 upbm affinity estimate (log intensity, higher = more binding, comparable within an allelic series)"
CGTGAAGC,binding signal,[1],"8.57 upbm affinity estimate (log intensity, higher = more binding, comparable within an allelic series)"
same,binding signal,[21],"10 upbm affinity estimate (log intensity, higher = more binding, comparable within an allelic series)"
same,binding signal,[13],"9.08 upbm affinity estimate (log intensity, higher = more binding, comparable within an allelic series)"
same,binding signal,[3],"8.56 upbm affinity estimate (log intensity, higher = more binding, comparable within an allelic series)"
same,binding signal,[15],"9.57 upbm affinity estimate (log intensity, higher = more binding, comparable within an allelic series)"
same,binding signal,[22],"10 upbm affinity estimate (log intensity, higher = more binding, comparable within an allelic series)"
same,binding signal,[23],"9.35 upbm affinity estimate (log intensity, higher = more binding, comparable within an allelic series)"
same,binding signal,[4],"8.45 upbm affinity estimate (log intensity, higher = more binding, comparable within an allelic series)"
same,binding signal,[24],"9.38 upbm affinity estimate (log intensity, higher = more binding, comparable within an allelic series)"
same,binding signal,[18],"8.9 upbm affinity estimate (log intensity, higher = more binding, comparable within an allelic series)"
ACATTAAA,binding signal,[1],"9.92 upbm affinity estimate (log intensity, higher = more binding, comparable within an allelic series)"
same,binding signal,[25],"12.6 upbm affinity estimate (log intensity, higher = more binding, comparable within an allelic series)"
same,binding signal,[3],"12 upbm affinity estimate (log intensity, higher = more binding, comparable within an allelic series)"
same,binding signal,[26],"12.6 upbm affinity estimate (log intensity, higher = more binding, comparable within an allelic series)"
same,binding signal,[27],"12.6 upbm affinity estimate (log intensity, higher = more binding, comparable within an allelic series)"
same,binding signal,[22],"11.8 upbm affinity estimate (log intensity, higher = more binding, comparable within an allelic series)"
same,binding signal,[4],"11.7 upbm affinity estimate (log intensity, higher = more binding, comparable within an allelic series)"
same,binding signal,[20],"11 upbm affinity estimate (log intensity, higher = more binding, comparable within an allelic series)"
GGTGGAGA,binding signal,[1],"8.58 upbm affinity estimate (log intensity, higher = more binding, comparable within an allelic series)"
same,binding signal,[13],"9.03 upbm affinity estimate (log intensity, higher = more binding, comparable within an allelic series)"
same,binding signal,[3],"8.51 upbm affinity estimate (log intensity, higher = more binding, comparable within an allelic series)"
same,binding signal,[28],"6.89 upbm affinity estimate (log intensity, higher = more binding, comparable within an allelic series)"
same,binding signal,[29],"6.82 upbm affinity estimate (log intensity, higher = more binding, comparable within an allelic series)"
same,binding signal,[4],"8.56 upbm affinity estimate (log intensity, higher = more binding, comparable within an allelic series)"
same,binding signal,[30],"6.65 upbm affinity estimate (log intensity, higher = more binding, comparable within an allelic series)"
same,binding signal,[18],"9.09 upbm affinity estimate (log intensity, higher = more binding, comparable within an allelic series)"
TCAATAAA,binding signal,[1],"9.75 upbm affinity estimate (log intensity, higher = more binding, comparable within an allelic series)"
same,binding signal,[21],"12.2 upbm affinity estimate (log intensity, higher = more binding, comparable within an allelic series)"
same,binding signal,[31],"11.2 upbm affinity estimate (log intensity, higher = more binding, comparable within an allelic series)"
same,binding signal,[3],"11.8 upbm affinity estimate (log intensity, higher = more binding, comparable within an allelic series)"
same,binding signal,[32],"11 upbm affinity estimate (log intensity, higher = more binding, comparable within an allelic series)"
same,binding signal,[33],"12 upbm affinity estimate (log intensity, higher = more binding, comparable within an allelic series)"
same,binding signal,[22],"11.6 upbm affinity estimate (log intensity, higher = more binding, comparable within an allelic series)"
same,binding signal,[34],"11.7 upbm affinity estimate (log intensity, higher = more binding, comparable within an allelic series)"
same,binding signal,[4],"11.5 upbm affinity estimate (log intensity, higher = more binding, comparable within an allelic series)"
same,binding signal,[20],"11.3 upbm affinity estimate (log intensity, higher = more binding, comparable within an allelic series)"
